High-throughput results (PubChem BioAssay)
Hits are enriched below; roughly 3.3% of the tested compounds scored in any of these assays.
Casp6 inh: human caspase-6 inhibitors, primary screen, biochemical, VEID-R110 fluorescence, single point, set 2; P55212; inhibition, % at 12.5 µM; 350,000 compounds, 0.53% hits; purified caspase-6, Z-VEID-R110 cleavage fluorescence; AID 686996, 2013;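 active means mean inhibition across replicates at least about 35%, with every replicate also reaching that limit, limit read from the data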
Target sequence (P55212 24-179 limits assumed): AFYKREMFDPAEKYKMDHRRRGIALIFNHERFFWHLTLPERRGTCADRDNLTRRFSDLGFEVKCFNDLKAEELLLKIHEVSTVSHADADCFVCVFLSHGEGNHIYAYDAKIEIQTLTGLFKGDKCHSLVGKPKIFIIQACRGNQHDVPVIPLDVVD
Target sequence (P55212 194-293 limits assumed): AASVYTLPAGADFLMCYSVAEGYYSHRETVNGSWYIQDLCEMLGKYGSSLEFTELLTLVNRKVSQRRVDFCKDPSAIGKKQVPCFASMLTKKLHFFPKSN
GSIS activator: GLuc luminescence reporter in INS-1E cells, primary screen for activators of glucose-dependent secretion of insulin | INS-1E GLuc reporter insulin secretion, 2-3 h | activation, % at 16.6 µM | 370,000 compounds, 0.61% hits;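 active means lowest replicate activation of at least 40%, so every replicate reaches that level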
FGF22 binding: binders of human FGF22 protein, primary screen, FGF22 synaptogenesis inhibitor project, biophysical, thermal shift, single point. recombinant FGF22 thermal shift, SYPRO orange fluorescence; percent of sucrose octasulfate shift, DMSO zero. Fibroblast growth factor 22 (Homo sapiens), Q9HCT0. activity (Tm shift, normalised), % at 9.99 µM. AID 651658, 2012. 340,000 compounds, 1.5% hits;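 active means mean Tm shift, scaled 0 neutral to 100 positive control, at about 1.3% or above, every replicate too, limit read from the data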
SIRT5 inh: SIRT5 desuccinylase inhibitors, primary screen, biochemical, fluorescence imaging, single point, set 5. NAD-dependent protein deacylase sirtuin-5, mitochondrial (Homo sapiens), Q9NXA8. Purified SirT5, succinyl-peptide AMC, trypsin-coupled fluorescence. inhibition, % at 15 µM. 330,000 compounds, 1.1% hits. AID 652115, 2013; in the data active means inhibition above about 15%
Target sequence (Q9NXA8 whole entry, looked up): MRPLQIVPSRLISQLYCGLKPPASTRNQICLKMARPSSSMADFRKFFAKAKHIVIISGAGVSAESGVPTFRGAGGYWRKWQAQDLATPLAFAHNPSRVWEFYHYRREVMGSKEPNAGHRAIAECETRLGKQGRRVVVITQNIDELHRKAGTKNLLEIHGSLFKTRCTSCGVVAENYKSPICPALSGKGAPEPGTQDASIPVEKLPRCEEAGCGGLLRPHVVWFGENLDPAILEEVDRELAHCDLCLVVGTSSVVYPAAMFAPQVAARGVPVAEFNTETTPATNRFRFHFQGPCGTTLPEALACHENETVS
ERAP1 HTS inh: human ERAP1 aminopeptidase inhibitors, primary screen, biochemical, single point, plate reader | Endoplasmic reticulum aminopeptidase 1 (Homo sapiens), Q9NZ08 | recombinant ERAP1, Leu-AMC fluorescence, 60 min | inhibition, % at 10.7 µM | 340,000 compounds, 0.15% hits | AID 652197, 2013;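 active means mean replicate inhibition of at least 30%, or all replicates individually reaching that 30% level; inactive means mean below 30% and not every replicate reaching it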
Each line names hits and unclear results; the compound was inactive in the other large screens; ! = not confirmed by another sample.

COC(=O)c1cccc(NC(=S)Nc2cc(Cl)ccc2OC)c1	FGF22 binding 43 (no result: GSIS activator)
CC1(C(=O)NS(=O)(=O)c2ccc(Cl)s2)CCN1C(=O)C1(c2ccccc2)CCCC1 (centres undefined)	GSIS activator 111
CC(=O)N1[C@@H]2c3ccc(/C=C/c4ccccc4)c(=O)n3C[C@H]1[C@H](CO)[C@H]2C(=O)N(C)C	ERAP1 HTS inh 91
O=C(C1CCC1)N1CC[C@@H]2[C@H]1c1cc(Br)ccc1N[C@@H]2CO	none (no result: FGF22 binding)
C[C@@H]1CN([C@@H](C)CO)C(=O)CCCn2nncc2CO[C@@H]1CN(C)C(=O)Nc1cccc2ccccc12	none
CCN(CC)CCn1c(=N)n(CC(O)COc2ccccc2)c2ccccc21 (centres undefined)	GSIS activator 51.2
CN1C(=O)c2cc(NC(=O)c3cccs3)ccc2OC[C@H]2O[C@H](CC(=O)N3CCOCC3)CC[C@@H]21	SIRT5 inh 17
COc1ccc2c3c(n(C)c2c1)[C@@H](CO)N(CC1CCOCC1)CC31CCN(C(C)=O)CC1	none
CCOC(=O)NC1CCc2cc(OC)c(OC)c(OC)c2-c2ccc(SC)c(=O)cc21 (centres undefined)	none (no result: SIRT5 inh)
CCCNC(=O)N1CC2(CN(C(=O)C3CCC3)C2)c2c([nH]c3cc(OC)ccc23)[C@@H]1CO	none (no result: Casp6 inh, FGF22 binding, SIRT5 inh, ERAP1 HTS inh)
CS(=O)(=O)N1CCN=C1SCc1ccc(Br)cc1	none (no result: GSIS activator)
C/C(=N\NC(=O)c1cc(C)[nH]n1)c1cccs1	FGF22 binding 43.7
c1ccc(-c2nnsc2-c2nc3ccccc3[nH]2)cc1	FGF22 binding 43.3
O=C(N[C@H]1CC[C@H](CCNS(=O)(=O)Cc2ccccc2)O[C@H]1CO)c1ccccc1F	SIRT5 inh 1.7
Cn1cnc(S(=O)(=O)N[C@@H]2C=C[C@@H](CC(=O)NCC3CC3)O[C@H]2CO)c1	none
CCCNC(=O)N1CC2(CCN(C(=O)C3CCCC3)CC2)c2c([nH]c3cc(OC)ccc23)[C@H]1CO	none
CCOc1ccc(NC(=O)Nc2cnccn2)cc1	FGF22 binding 43
C/C=C1\COC(C(=O)NCc2ccccc2)(C(F)(F)F)C=C1C=C(C)C (centres undefined)	GSIS activator 112 (no result: SIRT5 inh)
COc1cccc(S(=O)(=O)Nc2ccc3c(c2)[C@@H]2C[C@@H](CC(=O)N4CCCCC4)O[C@H](CO)[C@@H]2O3)c1	none
Cc1cccc(Nc2nc(C)cc(C)c2C#N)c1	none
C[C@@H]1CN([C@H](C)CO)C(=O)c2cc(C#CCc3ccccc3)cnc2O[C@H]1CN(C)C(=O)C1CCC1	GSIS activator 54
CN1C(=O)CC(Sc2ccccc2C(=O)O)C1=O (centres undefined)	Casp6 inh 35
O=C(c1ccc(S(=O)(=O)Nc2ccc(F)cc2)cc1)N1CCN(c2ccccn2)CC1	FGF22 binding 43
Cc1cc(N=Cc2c(O)n(-c3ccc(C)c(C)c3)c(=O)c3ccccc23)no1	none (no result: Casp6 inh, FGF22 binding, SIRT5 inh, ERAP1 HTS inh)
Cc1cc(C)cc(OCCNC(=O)c2cc(S(=O)(=O)N3CCOCC3)ccc2F)c1	SIRT5 inh 17
Cc1cc2occ(CC(=O)NC3CCCc4ccccc43)c2cc1C (centres undefined)	FGF22 binding 43
C[C@@H]1CN([C@H](C)CO)S(=O)(=O)c2ccc(-c3cccc(F)c3)cc2O[C@H]1CN(C)S(=O)(=O)c1ccccc1	SIRT5 inh 17
O=C(NCC1CC1)[C@H]1[C@H](CO)[C@H]2Cn3c(ccc(-c4ccccc4)c3=O)[C@H]2N1CC1CC1	none
CC(=O)Nc1ccc(/C=C(\C#N)S(=O)(=O)c2ccc(C)cc2)cc1	GSIS activator 60
CCOC(=O)C1(Cc2cccc(OC)c2)CCN(Cc2ccccc2OC)CC1	FGF22 binding 43.2
Cc1ccc2[nH]c3ccccc3c(=O)c2c1	none
CC1=CN2C(=N)/C(=C/c3cn(CCCOc4ccccc4C)c4ccccc34)C(=O)N=C2S1	GSIS activator 47.2 (no result: Casp6 inh, FGF22 binding, SIRT5 inh, ERAP1 HTS inh)
COC(=O)c1cc(OC)c(OC)cc1NC(=S)Nc1cccc(C(C)=O)c1	none (no result: Casp6 inh, FGF22 binding, SIRT5 inh, ERAP1 HTS inh)
CC(C)(C)OC(=O)NOCC(=O)N(CC(=O)c1ccccc1)Cc1ccccc1	SIRT5 inh 27
COc1ccc(-n2cnc3cc(C(=O)NCCN4CCOCC4)ccc32)cc1	FGF22 binding 44
CN(C)C(=O)C[C@H]1CC[C@@H]2[C@H](COC[C@H](O)CN2C(=O)C2CC2)O1	none
CN1C(=O)c2cc(NC(=O)c3cccc(F)c3)ccc2OC[C@@H]2O[C@@H](CC(=O)NCc3ccccc3Cl)CC[C@H]21	none
C[C@@H]1CN([C@H](C)CO)C(=O)c2cc(NC(=O)Nc3ccc4c(c3)OCO4)ccc2O[C@@H](C)CCCCO[C@H]1CN(C)S(=O)(=O)c1cccs1	SIRT5 inh 18
CCOc1ccc(-n2c(SCC(N)=O)nnc2-c2cccnc2)cc1	none
CCOC(=O)c1cc(C(C)C)sc1NC(=O)COC(=O)CCS(=O)(=O)c1ccccc1	SIRT5 inh 33.5 (no result: GSIS activator)
C=CC1=C(C(=O)O)N2C(=O)C(NC(=O)Cc3ccccc3)C2SC1 (centres undefined)	Casp6 inh 96 (no result: FGF22 binding, SIRT5 inh)
CC(=O)N1CCCc2cc(S(=O)(=O)CCC(=O)N3CCN(c4cccc(C)c4)C(C)C3)ccc21 (centres undefined)	none (no result: GSIS activator)
O=C(O)C1Cc2[nH]cnc2C(c2ccc(F)cc2)N1 (centres undefined)	FGF22 binding 43.1
Cc1ccc(S(=O)(=O)Nc2ccc3c(c2)C(=O)N([C@H](C)CO)C[C@@H](C)[C@@H](CN(C)CC2CCCCC2)OCCCC[C@H](C)O3)cc1	SIRT5 inh 18
CN(c1ccc(C(=O)NCC2CCCO2)cc1)S(=O)(=O)c1ccc(Cl)cc1 (centres undefined)	none (no result: SIRT5 inh)
C[C@H](CO)N1C[C@H](C)[C@@H](CN(C)S(=O)(=O)c2ccc(F)cc2)Oc2ccc(NC(=O)Cn3cnnn3)cc2C1=O	none
Cc1ccccc1S(=O)(=O)N1CCCCN2[C@H](CO)[C@H](c3ccc(-c4cccc(F)c4)cc3)[C@H]2C1	none
CC12CCC(=O)N1C(C(=O)Nc1nc(-c3ccc(F)cc3)cs1)CS2 (centres undefined)	none
CCN(CC)C(=O)Cn1cc(C(=O)C(=O)N2CCN(C)CC2)c2ccccc21	none (no result: GSIS activator)
Cc1ccc(S(=O)(=O)N(C)C[C@H]2Oc3ccc(NC(=O)CCC(F)(F)F)cc3CC(=O)N([C@@H](C)CO)C[C@H]2C)cc1	none
C[C@@H]1CN([C@@H](C)CO)C(=O)c2cc(NC(=O)CCN3CCOCC3)ccc2O[C@H]1CN(C)S(=O)(=O)c1cn(C)cn1	none
CN1C(=O)c2cc(NC(=O)c3cccc(F)c3)ccc2OC[C@@H]2O[C@@H](CC(=O)N3CCc4ccccc4C3)CC[C@H]21	Casp6 inh 56
CCOC(=O)N(O)c1ccc(C=Cc2ccccc2)cc1	Casp6 inh 67.4
O=C(CSc1c(Cl)cccc1Cl)NC1CCCc2ccccc21 (centres undefined)	GSIS activator 41
